Most compounds without a hit are left out; they make up all but 19% or so of the library.
DT40 TDP1 CPT: DT40-hTDP1 cell growth loss with CPT | AID 686979 | Potency, µM (highest dose often 46.2 µM), for the others: top-dose activity change, negative = growth inhibition, usual class: inhibitors | chicken DT40 Tdp1-/-;hTDP1 cells + 20 nM CPT, ATP luminescence, 48 h | 420,000 tested, 12% active; further: potency means the concentration at half of the fitted maximal effect; on the % scale 0 is the no-effect control and ±100 the full control effect; nearly all actives have a fitted effect of over 55% in size
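Cell growth measured by CellTiter-Glo luminescence after a minimum 48 h, 37 C compound exposure with 20 nM CPT in Tdp1-knockout DT40 cells stably expressing hTDP1, seeded 400/well; qHTS titration format.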
BCR signal inh: blocks chronic active B-cell receptor signaling | ABC-DLBCL IkBa-CBG/CBR reporter, luminescence ratio, 4 h | 340,000 tested, 0.05% active | Potency, µM (doses to about 46.1 µM), for inactives: at the top dose activity change, negative = inhibition, hits mostly inhibitors; active means well fitted inhibition curve with a large enough effect in the signal ratio, with a control signal flat, not every such curve was filed as active; inconclusive means small, poorly fitted or top-dose-only effect, or effect the other way, or a change in a side signal; the % refers to the signal ratio;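 further: potency means the concentration at half of the fitted maximal effect; plate controls were basal doxycycline-induced cells for no effect and cells given 10 µM MG132 for full effect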
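TMD8 human ABC-DLBCL cells with doxycycline-inducible IκBα–green luciferase fusion and unfused red luciferase, in 0.5% FBS medium; compounds up to 46 uM, 4 h at 37C. Green/red luminescence ratio, filter-overlap corrected, fitted to concentration-response curves.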
MCF10A rerep: inducers of DNA re-replication in MCF 10A breast cells; MCF 10A DNA re-replication, Hoechst nuclear intensity, 48 h; Potency, µM (top dose mostly 46.1 µM), without a hit: top-dose activity, positive = re-replication, usual class: activators; 350,000 tested, 2.9% active; further: potency means the concentration at half of the fitted maximal effect; % of control where 0% means no effect; nearly all actives have a fitted effect of over 50% in size
SW480 rereplic: induces DNA re-replication in SW480 colon adenocarcinoma cells | Potency, µM (series often up to 46.1 µM), without a hit: at the top dose re-replication activation, actives largely listed as activators | AID 624297 | SW480 DNA re-replication, Hoechst DNA content imaging, 48 h | 340,000 tested, 1.8% active; further: potency means the concentration at half of the fitted maximal effect; % of control where 0% means no effect; nearly all actives have a fitted effect of over 55% in size
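Treated cells incubate 48 hr (37 C, 5% CO2), are stained 40 min with Hoechst, and nuclear fluorescence is enumerated; a rise in nuclei with high DNA signal marks re-replication.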
TDP1 cell noCPT: qHTS for Inhibitors of human tyrosyl-DNA phosphodiesterase 1 (TDP1): qHTS in cells in absence of CPT; 420,000 tested, 15% active; Potency, µM (doses to about 46.2 µM), for the others: top-dose activity change, negative = growth inhibition, hits mostly inhibitors; AID 686978, 2013; DT40 Tdp1-/- hTDP1 cells, no CPT, ATP luminescence, 48 h; further: potency means the concentration at half of the fitted maximal effect; on the % scale 0 is the no-effect control and ±100 the full control effect; nearly all actives have a fitted effect of over 55% in size
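Chicken DT40 Tdp1-/- cells stably complemented with human TDP1 were seeded at 400 cells/well with DMSO in place of 20 nM camptothecin. After compound pinning, cells grew at least 48 hr at 37 °C; viability read by CellTiter-Glo luminescence.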
IL-1B inflam inh: inhibitors of inflammasome signaling (IL-1 beta secretion) | AID 743279 | activity change, % at 57.5 µM | THP-1 LPS/ATP IL-1B secretion, AlphaLISA, 16 h; active compounds read low | 360,000 tested, 4.7% active; in the data active means activity change below about -50%; inconclusive means mostly about -30% to -49%; further: on the % scale 0 is the no-effect control and ±100 the full control effect
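THP-1 cells pretreated 1 hr with compounds (up to 57.5 uM final), then stimulated with LPS (250 ng/mL final) plus ATP (1.25 mM final); secreted IL-1B measured by AlphaLISA after 16 hr, decreased signal indicating inhibition.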
Starred values were filed as active, the others as inactive; i = inactive; u = inconclusive; x = no result given; ! = not confirmed by another sample; [ ] = remark or other dose. Unless noted, the call rests on the fitted dose curve; in most records, active means well fitted curve in the direction sought with a large enough effect; inconclusive means small, poorly fitted or top-dose-only effect, or another doubt; inactive means no such curve, though single readings can be large; an effect the other way counts as inactive or inconclusive.

SMILES	DT40 TDP1 CPT	BCR signal inh	MCF10A rerep	SW480 rereplic	TDP1 cell noCPT	IL-1B inflam inh
CC(=O)c1ccc(NC(=S)N2CCN(S(=O)(=O)c3ccc(F)cc3)CC2)cc1	7.7%	1.7%	11.6%	-10.7%	-11.6%	i
CC(C)(C)CC(C)(C)c1ccc(O)c(Cc2ccc(Cl)cc2Cl)c1	u	x	29.9µM*!	2.9%	u	-71.6*
COc1ccc(-c2cc3nc(NCCN4CCCC4)n(C)c(=O)c3s2)cc1OC	u	x	x	x	18.4µM*	-15.3
CC(Sc1nnc2ccc3ccccc3n12)C(=O)Nc1ccc(Cl)cc1 (centres undefined)	14.6µM*	x	x	x	u	x
O=C(Cc1ccc(Cl)cc1)NCCc1csc2nc(-c3ccccc3F)nn12	-24.6%	x	x	x	-12.6%	x
Cc1ccc(/C=C/C(=O)NCC2COc3ccccc3O2)o1 (centres undefined)	16.4µM*	12.6%	u	-3.1%	16.4µM*	-52.6*
Cc1ccc(/C=C/C(=O)NCCc2cccc(Cl)c2)o1	10.3µM*	u	u	u	18.4µM*	-65.2*
CCOC(=O)c1c(NC(=O)c2ccn(CC)n2)sc2c1CCC2	-29.3%	8.0%	u	-4.0%	u	u
CC(=O)Nc1ccc(S(=O)(=O)N2CCc3cc4c(cc3C2)OCCCO4)cc1	20.6µM*	-0.4%	10.5%	0.6%	u	7.1
COc1cccc(CNc2ncnc3cc(OC)c(OC)cc23)c1	u	-10.6%	u	-7.1%	u	-16.9
O=C(NCc1nc2ccccc2[nH]1)C1=C[C@H](C2CC2)C[C@H](OCCCCO)O1	-5.0%	-27.4%	17.7%	3.8%	-8.4%	22.9
O=C(Cc1ccc(-c2ccccc2)cc1)Nc1ncccc1O	-20.0%	-9.7%	-10.2%	0.4%	1.0%	19.4
COc1cccc(Nc2nc3ccccc3n3nnnc23)c1	u	u	24.6%	13.4%	u	15.1
CN(C)c1ccc(/C=C/c2nc3ccccc3s2)cc1Cl	5.01µM*	x	x	x	2.82µM*	x
COc1ccc(Nc2ncc3c(n2)CCN(Cc2cc(Br)cs2)C3)c(OC)c1	18.4µM*	x	x	x	14.6µM*	x
c1cc2c3c(cccc3c1)NC1(CCCCC1)N2	18.4µM*	-8.2%	-2.6%	3.2%	18.4µM*	-5.0
COc1ccc(NC(=O)C2CCN(S(=O)(=O)c3ccc(Cl)c(C(F)(F)F)c3)CC2)cn1	u	x	x	x	u	14.5
Cc1ccc(S(=O)(=O)N2CCN(S(=O)(=O)c3cccs3)CC2)cc1	1.3%	10.1%	7.6%	3.2%	-1.7%	i
COc1ccc(-c2n[nH]c(C)c2-c2ccc(Cl)cc2)c(O)c1OC	u	3.8%	18.4µM*	5.0%	u	-14.1
CCC1CN(C(=O)NCc2ccc(C)cc2)c2cc(C)ccc2O1 (centres undefined)	23.1µM*	-5.0%	14.2%	10.5%	14.6µM*!	0.0
CC(=O)Nc1ccc(NC(=O)COC(=O)[C@@H]2CCCN2C(=O)c2cccs2)cc1	-28.4%	u	-8.6%	0.3%	-22.8%	6.7
CC(C)(C)c1ccc(-c2cn(-c3ccc(Br)cc3)c3[n+]2CCCS3)cc1	0.164µM*	u	u	0.8%	0.184µM*	-99.1*
Cc1cc(C(=O)CCl)c(C)n1CCc1ccc(Cl)cc1	-98.5%	u	16.4µM*	5.17µM*	3.66µM*	-96.2*
C=CCn1c(-c2ccc(N)cc2)nc2ccccc21	u	1.3%	9.3%	-1.7%	-22.2%	-17.9
COc1ccc(NC(=O)c2oc3ccccc3c2NC(=O)Cc2coc3cc(C)ccc23)cc1	u	x	x	x	11.6µM*	x
SMILES	DT40 TDP1 CPT	BCR signal inh	MCF10A rerep	SW480 rereplic	TDP1 cell noCPT	IL-1B inflam inh
Cc1c(C(=O)NCc2cccnc2)oc2ccc(S(=O)(=O)N3CCCCCC3)cc12	u	-13.9%	1.4%	-1.9%	u	20.2
CCN(CC)S(=O)(=O)c1ccc(N2CCOCC2)c(NC(=O)c2cc3ccccc3o2)c1	u	x	x	x	u	-25.9
Cn1cc(CC(=O)NCCCN2CCOCC2)c2ccccc21	3.8%	1.4%	0.1%	-15.5%	5.5%	24.7
OCC1(CO)CCCC(CO)(CO)C1O	0.6%	x	-1.6%	-6.6%	-0.2%	-6.4
O=C(c1ccc(-c2nnc(Nc3cccc(Cl)c3)c3ccccc23)cc1)N1C[C@H]2C[C@H](C1)c1cccc(=O)n1C2	u	-12.6%	u	4.3%	16.4µM*	u
CCOc1ccc(CC(=O)NNC(=S)NC)cc1	9.5%	4.0%	1.3µM*	-55.7%	u	x
O=c1c(-c2cc(F)cc(F)c2)nc2cncnc2n1C1CC1	1.2%	x	x	x	1.2%	x
CCN(CC(=O)Nc1ccc(N2CCOCC2)cc1)C(=O)c1ccc(C(F)(F)F)cc1	-9.2%	5.7%	21.3%	11.9%	-13.6%	-57.3*
O=C(O)/C=C/C(=O)NCc1cn(-c2ccccc2)nc1-c1cccc(Br)c1	1.6%	-4.0%	1.7%	-126.3%	-1.7%	-57.8*
NS(=O)(=O)c1ccc(CCNC(=O)CSCC(=O)Nc2ccc(Cl)cc2)cc1	-11.2%	-14.1%	-0.7%	-14.4%	2.7%	9.8
COc1ccc(-c2cc(-c3ccc4c(c3)NC(=O)CO4)nc3c2COc2ccc(F)cc2-3)cc1	u	x	x	x	1.46µM*	x
Cc1ccc(-n2nc(C(=O)N3CCN(c4cc(C)ccc4C)CC3)c3c4ccccc4n(C)c3c2=O)cc1	-15.4%	x	x	x	-0.9%	x
CC(=O)Nc1ccc(NC(=O)c2ccc([N+](=O)[O-])cc2Cl)cc1	-17.2%	-0.8%	1.7%	3.9%	-13.2%	12.7
COc1ccccc1CNC(=O)Cn1cc(Br)ccc1=O	-1.0%	-3.2%	-11.2%	-13.2%	9.9%	-7.0
CCOc1ccc(N(C(=O)/C=C/C(=O)Nc2cc(C)on2)C(C(=O)NC2CCCC2)c2ccccc2C)cc1 (centres undefined)	16.4µM*	-0.1%	-0.6%	-3.6%	16.4µM*	-24.3
Cc1cccc(N2CCN(C(=O)c3cn(C)c(=O)c4c3c3ccccc3n4C)CC2)c1C	22.4µM*	0.6%	u	u	22.4µM*	u

Screening results from PubChem.
